According to PubChem BioAssay AID504339 (National Center for Advancing Translational Sciences (NCATS), 2011):
Among all 390,000 compounds or so, about 17,000 (4.4%) were called active. Not shown: some 8% with an inconclusive outcome. Calls come from the whole dose curve; as a rule, active = well fitted inhibition curve with a large enough effect; inconclusive = small, poorly fitted or top-dose-only effect; inactive = no such curve, though single readings can be large or run the other way. Many of the other results were omitted from the sample, so actives are more common in it than they were.

Target: Lysine-specific demethylase 4A (Homo sapiens) (UniProt O75164)
Sequence (O75164 whole entry, looked up, the tested form may be a part): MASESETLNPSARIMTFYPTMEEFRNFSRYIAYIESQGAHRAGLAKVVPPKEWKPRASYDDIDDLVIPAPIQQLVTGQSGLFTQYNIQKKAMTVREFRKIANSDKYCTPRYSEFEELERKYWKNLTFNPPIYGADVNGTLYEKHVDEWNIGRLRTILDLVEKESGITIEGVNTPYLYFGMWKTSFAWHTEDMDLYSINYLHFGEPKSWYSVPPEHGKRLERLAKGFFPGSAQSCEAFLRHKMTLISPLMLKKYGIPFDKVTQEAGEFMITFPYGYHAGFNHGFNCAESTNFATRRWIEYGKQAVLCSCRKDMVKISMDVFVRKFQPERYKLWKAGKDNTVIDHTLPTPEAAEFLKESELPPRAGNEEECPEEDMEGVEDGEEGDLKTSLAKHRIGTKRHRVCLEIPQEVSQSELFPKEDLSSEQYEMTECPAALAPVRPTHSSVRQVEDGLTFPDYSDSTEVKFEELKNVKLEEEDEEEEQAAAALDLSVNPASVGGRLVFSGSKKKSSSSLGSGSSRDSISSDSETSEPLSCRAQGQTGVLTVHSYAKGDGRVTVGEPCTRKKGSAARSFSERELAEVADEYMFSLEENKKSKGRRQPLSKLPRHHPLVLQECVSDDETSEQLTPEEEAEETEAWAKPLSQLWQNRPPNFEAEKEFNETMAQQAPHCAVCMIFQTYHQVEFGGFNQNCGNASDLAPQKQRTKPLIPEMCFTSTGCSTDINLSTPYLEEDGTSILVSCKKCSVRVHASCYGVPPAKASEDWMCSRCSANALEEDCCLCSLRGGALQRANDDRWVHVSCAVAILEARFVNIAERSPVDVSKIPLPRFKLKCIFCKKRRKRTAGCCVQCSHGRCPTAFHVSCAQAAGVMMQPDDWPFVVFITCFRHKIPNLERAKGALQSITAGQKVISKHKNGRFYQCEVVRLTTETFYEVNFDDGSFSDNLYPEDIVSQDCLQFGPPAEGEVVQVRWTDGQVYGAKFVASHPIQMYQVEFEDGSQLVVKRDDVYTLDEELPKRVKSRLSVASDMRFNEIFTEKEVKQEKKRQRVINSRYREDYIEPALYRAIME
Test: qHTS Assay for Inhibitors of JMJD2A-Tudor Domain; note: nearly all actives have a fitted effect of over 50% in size
Details: AlphaScreen JMJD2A-Tudor / H3K4me3 peptide binding; series mostly up to 114 µM; activity change, negative = inhibition: at the top concentration
% is set by controls: 0 for no effect and ±100 for the full control effect; potency is the fitted concentration of half-maximal effect.

Activity change, negative = inhibition, inactive:
COc1ccc(N2CCN(C(=O)CNC(=O)c3ccc(Br)o3)CC2)cc1 -12.5%, Cc1noc(C)c1-c1ccc2ncnc(NCc3ccc(F)c(F)c3)c2c1 -19.9%, COc1ccc2c(c1)c(=O)c(S(=O)(=O)c1ccc(F)cc1)cn2CC(=O)Nc1ccc(C)cc1C -15.6%, Cc1ccc(S(=O)(=O)N2CCCc3cc(NS(=O)(=O)c4cc(C)ccc4C)ccc32)cc1 -24.2%, COc1cccc(C(=O)Nc2ccc(-c3cc(C(F)(F)F)nn3-c3ccccc3)cc2)c1 0%, CC(=O)OCC(NC(=O)C(Cc1ccccc1)NC(=O)OC(C)(C)C)C1OC(n2ccc(=O)[nH]c2=O)C(OC(C)=O)C1OC(C)=O (stereo unspecified) 2.76%, O=C(C1CC1)N1CCc2cc(Br)cc(S(=O)(=O)N3CCN(c4ccccc4F)CC3)c21 -11.6%, COCCCn1c(SCC(=O)NC2CCCC2)nnc1-c1ccccc1 -8.42%, CCc1ccc(NC(=O)N2CCN(C(=O)c3nsc4ccccc34)CC2)cc1 -27.9%, COc1ccc2cc(CNc3ccc(OC)c(OC)c3)c(=O)n(CC(=O)Nc3ccccc3F)c2c1 -20.7%, COc1cccc2c(O)cc(=O)n(C)c12 -1.39%, CCn1c(=O)c2cc(C(=O)NCCc3ccc(Cl)cc3)sc2c2ccccc21 -11.4%, O=C(N/N=C\c1cccc(Br)c1)c1ccccc1-n1cccc1 -14.5%, CCCn1c(=N)c(C(=O)NCc2ccccc2)cc2c(=O)n3cccc(C)c3nc21 11.9%, COc1ccc(NC(=O)C2CCCN(S(=O)(=O)c3cccc4nonc34)C2)cc1Cl (stereo unspecified) 2.05%, Fc1cccc(-n2ncc3c2ncn2nc(-c4ccccc4Cl)nc32)c1 -17.7%, COc1ccc(C2C(C#N)=C(N)N(c3ncn[nH]3)C3=C2C(=O)CCC3)cc1 (stereo unspecified) -18% [at 11.4 µM], Cc1cc(=O)c2cc(C(=O)Nc3cccc(C)c3C)ccc2[nH]1 -3.31%, C=CCn1c(SCc2cccc(F)c2)nc2cc(C(=O)N3CCC(C(N)=O)CC3)ccc2c1=O -23.8%, O=C(NCCc1ccc(Cl)cc1)c1ccc2nc(CCc3ccccc3)oc2c1 -6.71%, COc1cc(C(=O)NCCS(=O)(=O)N2CCN(c3ccccc3)CC2)cc(OC)c1OC -0.639%, O=C(Nc1ccccc1[N+](=O)[O-])C1C(c2ccccc2)=C1c1ccccc1 -11.9%, COc1ccccc1OCc1nnc(SCC(N)=O)n1-c1ccccc1 -10.9%, COc1ccc(-c2nc(CN3CCC(C(=O)NCCN(CC(C)C)CC(C)C)CC3)c(C)o2)cc1OC -9.76%, CCOC(=O)C1CCCN(C(=O)Cn2ncc3c(=O)oc4ccc(C)cc4c32)C1 (stereo unspecified) -15.3%, COc1ccc(-c2nnc(SCC(=O)NC3CCCCC3)o2)cc1OC -0.704%, Cc1nnc(OCC(=O)NCCC2=CCCCC2)c2ccccc12 -1.23%, O=C(CSCc1cnn(-c2ccccc2)c1-n1cccc1)NCc1ccc(Cl)cc1 -6.62%, CN(Cc1ccccc1)C(=O)c1cc2c(=O)n(C)c3ccccc3c2s1 -1.67%, CCc1cccc(-n2nnc(-c3nsc(NC(=O)c4ccc(C)cc4)n3)c2C)c1 -18.2%, O=S(=O)(c1cccc(C(F)(F)F)c1)N1CCN(c2nc(-c3cccs3)nc3ccccc23)CC1 -23.4%, CCCCOc1ccc(C(C)(O)CCN2CCOCC2)cc1 (stereo unspecified) -11.1%, CN(Cc1cncn1C)c1ncnc2ccc(-c3ccc4c(c3)OCO4)cc12 -32.6%, Cc1cc(Nc2ccc(N3CCOCC3)cc2)c2cccc(C)c2n1 -25.5%, COc1cccc(CNC(=O)CN2C(=O)CCc3cc(S(=O)(=O)N4CCOCC4)ccc32)c1 -9.6%, COc1ccc(CNC(=O)c2ccc3c(c2)nc2n3CCOC2)c(OC)c1 -9.74%, COC(=O)c1cc(NC(=O)c2sc3ccccc3c2Cl)cc(C(=O)OC)c1 -8.5%, CCOc1nc(NCCN2CCOCC2)nc(Nc2ccc(C)cc2)n1 -20.1%, CCc1cc(-c2nnc(SCC(=O)NC3CC3)n2C)cs1 -3.32%, O=C(CSc1nnc(CNC(=O)c2ccccc2)n1-c1ccc(F)cc1)Nc1ccccc1F -0.673%, O=C1CC(c2ccc(F)cc2F)c2cc3c(cc2N1)OCO3 (stereo unspecified) -15.8%, COc1ccc(CNc2nc(-c3ccc(Cl)cc3)cc(C(F)(F)F)n2)cc1 100%

Potency, active:
Cc1ccc2c(c1)C(c1ccccc1)N(C(=O)c1ccc(S(=O)(=O)N3CCOCC3)cc1)CC(=O)N2 (stereo unspecified) 50.1 µM, O=[N+]([O-])c1ccccc1S(=O)(=O)Nc1cccc2cccnc12 56.2 µM, COc1ccc(C(=O)CSc2n[nH]c(N)n2)cc1 56.2 µM, Cc1ccc(N=Nc2c(C)[nH]n(-c3ccccc3)c2=O)cc1 6.31 µM, CCOC(=O)C1=C(c2ccc(OC)cc2)C(=O)c2ccccc2C1=O 39.8 µM, Cc1ccc(-n2c(C)cc(/C=C(\C#N)C(=O)NCC3CCCO3)c2C)cc1 (stereo unspecified) 50.1 µM, CCc1c(C)sc(NC(=O)c2cccs2)c1C(N)=O 89.1 µM, COc1ccc(-c2nc3c4ccccc4n(CC(=O)Nc4ccc(C(C)=O)cc4)c(=O)n3n2)cc1 8.91 µM, CCCCN1C(=O)/C(=C2/C=CC=CN2C)SC1=S 44.7 µM
